Source: PubChem BioAssay (NCATS)
Records with an inconclusive call do not appear. Where a call stands in place of a potency, no number is given. The source made the active and inactive calls. Calls come from the whole dose curve; as a rule, active = well fitted curve in the direction sought with a large enough effect; inconclusive = small, poorly fitted or top-dose-only effect, or another doubt; inactive = no such curve, though single readings can be large; an effect the other way counts as inactive or inconclusive.

How the values were obtained:
[1] = biological target: Glutathione peroxidase 1 (Homo sapiens) (UniProt P07203); test: Primary qHTS Assay for Inhibitors of Recombinant Selenoprotein Glutathione Peroxidase 1 (GPX1) (AID 1845191); note: nearly all actives have a fitted effect of over 65% in size
Glutathione peroxidase 1 (Homo sapiens), sequence (P07203 whole entry, looked up): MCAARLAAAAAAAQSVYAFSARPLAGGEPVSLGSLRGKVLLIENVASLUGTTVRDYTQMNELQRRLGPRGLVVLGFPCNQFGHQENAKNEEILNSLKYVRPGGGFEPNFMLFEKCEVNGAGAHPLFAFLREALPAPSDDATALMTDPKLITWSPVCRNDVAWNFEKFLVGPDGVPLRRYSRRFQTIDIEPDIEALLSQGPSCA
Summary of the method: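 GR-coupled readout: NADPH consumption tracked by fluorescence, ex 340/em 450 nm, at t=0 and after 15 min at RT. Final mix 10 nM GPX1, 1 mM GSH, 0.5 mM CHP, 0.5 mM NADPH, 100 nM GR, 0.01% BSA, following 30 min enzyme–compound preincubation.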

[2] = biological target: Phospholipid hydroperoxide glutathione peroxidase GPX4 (Homo sapiens) (UniProt P36969); test: Primary qHTS Assay for Inhibitors of Recombinant Selenoprotein Glutathione Peroxidase 4 (GPX4) (AID 1845192); note: nearly all actives have a fitted effect of over 65% in size
Phospholipid hydroperoxide glutathione peroxidase GPX4 (Homo sapiens), sequence (P36969 whole entry, looked up): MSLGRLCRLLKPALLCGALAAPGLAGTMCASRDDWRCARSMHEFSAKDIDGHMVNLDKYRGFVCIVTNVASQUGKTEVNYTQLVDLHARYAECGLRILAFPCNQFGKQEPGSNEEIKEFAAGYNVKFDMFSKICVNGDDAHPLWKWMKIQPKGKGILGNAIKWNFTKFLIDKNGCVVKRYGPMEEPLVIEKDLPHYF
Summary of the method: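 Steps: GPX4 plus compound, 30 min RT; add GR/GSH/NADPH master mix; start with cumene hydroperoxide; read 340/450 nm fluorescence at 0 and 15 min. Finals were 200 nM GPX4, 1 mM GSH, 0.5 mM CHP, 0.5 mM NADPH, 100 nM GR.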

[3] = biological target: Luciferin 4-monooxygenase (Photinus pyralis) (UniProt P08659); test: Primary firefly luciferase (FLuc) qHTS assay for identification of artifact compounds. (AID 1845220); note: nearly all actives have a fitted effect of over 60% in size
Summary of the method: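 D-luciferin and ATP (10 uM each, final) in Tris acetate buffer pH 7.6 were incubated with compounds for 15 min at room temperature. The reaction was started with 10 nM Photinus pyralis luciferase and luminescence read after 5 min. Percent inhibition was fitted to a 4-parameter Hill equation.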

[4] = tested on: Nanoluciferase (engineered Oplophorus gracilirostris luciferase); test: Primary Nanoluciferase (NLuc) qHTS assay for identification of artifact compounds. (AID 1845222); note: series mostly up to about 54 µM
Summary of the method: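 Diluted conditioned medium from NLuc-expressing S16 cells treated with compounds for 15 min at room temperature, then Nano-Glo substrate added; luminescence read after 5 min. Percent inhibition versus no-enzyme and DMSO controls fitted to 4-parameter Hill equation.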

[5] = Primary redox qHTS assay for identification of artifact compounds. (AID 1845223)
Summary of the method: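 Redox-cycling detection via DTT (250 uM final) oxidation coupled to Amplex Red (25 uM)/HRP (250 mU/mL) in HBSS. 15 min preincubation plus 30 min after DTT, room temperature. Ex/Em 525/598 nm; 4-parameter Hill fit against DMSO and 10 uM DA3003.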

[6] = Primary fluorescence-based thiol-reactive (MSTI) qHTS assay for identification of artifact compounds. (AID 1845221); note: nearly all actives have a fitted effect of over 65% in size; note: potency is the fitted concentration of half-maximal effect
Summary of the method: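 MSTI probe at 4 uM final in 2% DMSO/PBS pH 7.4; compounds, 1 h at room temperature in dark. Fluorescence Ex/Em 525/598 nm, normalised to Acetyl-MSTI and MSTI, fitted to 4-parameter Hill.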

Row | Structure (SMILES) | Potency [1] | Potency [2] | Potency [3] | Potency [4] | Potency [5] | Potency [6]
1 | CCOc1cn(-c2ccc(F)cc2C)nc1C(=O)Nc1ccc(Oc2ccnc3cc(OC)c(OC)cc23)c(F)c1 | inactive | inactive | inactive | inactive | inactive | 
2 | COC1C(OC(=O)/C=C/C=C/C=C/C=C/C(=O)O)CCC2(CO2)C1C1(C)OC1CC=C(C)C (stereo unspecified) | inactive | inactive | inactive | inactive | inactive | 
3 | Cc1cc(C)c(S(=O)(=O)n2cc(C)cc2C)c(C)c1 | inactive | inactive | inactive | inactive | inactive | 
4 | C#CCNCc1cc2cc(OCc3ccccc3)ccc2[nH]1 | inactive | inactive | inactive | inactive | inactive | 
5 | C=C(C(=O)OC[C@H]1O[C@@H](OC(=O)/C=C/c2ccccc2)[C@H](O)[C@@H](O)[C@@H]1O)C(O)CO (stereo partly specified) | inactive | inactive | inactive | inactive | inactive | 
6 | O=S(=O)(Nc1ccccc1N1CCCCC1)c1ccc(Cl)s1 | inactive | inactive | inactive | inactive | inactive | 
7 | CN1CCN(C2=Nc3ccccc3Nc3ccc(Cl)cc32)CC1 | inactive | inactive | inactive | inactive | inactive | 
8 | NC(=O)N1CCC(CC(=O)N2CCC(C3c4ncc(Br)cc4CCc4cc(Cl)cc(Br)c43)CC2)CC1 (stereo unspecified) | inactive | inactive | inactive | inactive | inactive | 
9 | C=C1CCC2[C@](C)(CCC[C@@]2(C)C=O)[C@H]1CC/C(C)=C/CO (stereo partly specified) | inactive | inactive | inactive | inactive | inactive | 
10 | CC(/C=C/C(=O)NO)=C\[C@@H](C)C(=O)c1ccc(N(C)C)cc1 | inactive | inactive | inactive | inactive | inactive | 
11 | C[C@@H]1CC[C@@]23CC[C@]4(C)[C@@](C=CC5[C@@]6(C)CC[C@H](O)C(C)(C)C6CC[C@]54C)(OC2=O)C3[C@H]1C (stereo partly specified) | inactive | inactive | inactive | inactive | inactive | 
12 | OC1CCC(Nc2nc(-c3ccccc3)nc3[nH]ccc23)CC1 (stereo unspecified) | inactive | inactive | inactive | inactive | inactive | 
13 | C/C1=C/CCC2=CC(OC2=O)C(C)(C)/C=C/C1=O (stereo unspecified) | inactive | inactive | inactive | inactive | inactive | 
14 | CC1(CO)CC2C(O)C3=C(CC(C)(O)C2C1)C(=O)OC3 (stereo unspecified) | inactive | inactive | inactive | inactive | inactive | 
15 | COC(=O)c1sccc1S(=O)(=O)Nc1ccc(Nc2ccccc2)cc1OC | inactive | inactive | inactive | inactive | inactive | 
16 | Cc1[nH]c(/C=C2\C(=O)Nc3ccc(F)cc32)c(C)c1C(=O)NCCN1CCCC1 | inactive | inactive | inactive | inactive | inactive | 
17 | CCOC(=O)c1cnn(-c2ccccc2)c1NC(=O)c1cc2nc(-c3ccco3)cc(C(F)(F)Cl)n2n1 | inactive | inactive | inactive | inactive | inactive | 
18 | Cc1ccc(N2CCN(CCC3NC(=O)c4ccccc43)CC2)cc1C (stereo unspecified) | inactive | inactive | inactive | inactive | inactive | 
19 | CC1(C(=O)Nc2ccc(F)nc2)CCCN1c1nc(Nc2cc(C3CC3)[nH]n2)c2cccn2n1 (stereo unspecified) | inactive | inactive | inactive | inactive | inactive | 
20 | Cc1cc(C)c2c(c1)C(N(Cc1cc(C(F)(F)F)cc(C(F)(F)F)c1)c1nnn(C)n1)CCCN2CC1CCC(C(=O)O)CC1 (stereo unspecified) | inactive | inactive | inactive | inactive | inactive | 
21 | COC1=CC(=O)C[C@@H](C)[C@@]12Oc1c(Cl)c(OC)cc(OC)c1C2=O | inactive | inactive |  | inactive | inactive | inactive
22 | O=S(=O)(c1ccccc1)N(CC(F)(F)F)c1ccc(C(O)(C(F)(F)F)C(F)(F)F)cc1 | inactive | inactive |  | inactive | inactive | inactive
23 | O=C(Nc1ccc(Cl)cc1)Nc1cccc(-c2cccc(N3CCCC3)n2)c1 | inactive | inactive |  | inactive | inactive | inactive
24 | O=C1c2ccc(Nc3ccc(F)cc3F)cc2CCc2ccc(OCC(O)CO)cc21 (stereo unspecified) | inactive | inactive |  | inactive | inactive | inactive
25 | CN(C)Cc1ccc(-c2cnn3c(-c4cccc(NC(=O)c5cccc(C(F)(F)F)c5)c4)ccnc23)cc1 | inactive | inactive |  | inactive | inactive | inactive
26 | O=C(Nc1ccc2[nH]c(=O)oc2c1)C(=O)N1CCC(Cc2ccc(F)cc2)CC1 | inactive | inactive |  | inactive | inactive | inactive
27 | Cc1ccc(C(=O)Nc2ccc(CN3CCN(C)CC3)c(C(F)(F)F)c2)cc1C#Cc1cnc2[nH]ncc2c1 | inactive | inactive |  | inactive | inactive | inactive
28 | C=C1/C(=C/C=C2\CCC[C@]3(C)[C@@H]([C@H](C)CC[C@@H](O)C(C)(C)O)CC[C@@H]23)C[C@@H](O)C[C@@H]1O | inactive | inactive |  | inactive |  | inactive

Row | Structure (SMILES) | Potency [1] | Potency [2] | Potency [3] | Potency [4] | Potency [5] | Potency [6]
29 | CC(C)Nc1nc(Nc2ccccc2)nc(-c2ccccc2)n1 | inactive | inactive |  | inactive | inactive | inactive
30 | CC(C)c1ccc(NC(=O)c2cccs2)c(-c2nc3ccccc3[nH]c2=O)c1 | inactive | inactive |  | inactive | inactive | inactive
31 | O=C(O)c1cccc(-c2ccc(-c3cn(C(=O)N4CCCCC4Cc4ccccc4)nn3)cc2)c1 (stereo unspecified) | inactive | inactive |  | inactive | inactive | inactive
32 | Cc1ccc(OC[C@H](O)[C@H](C)NC(C)C)c2c1CCC2 | inactive | inactive |  | inactive | inactive | inactive
33 | COc1cc2c(cc1O)C1(Cc3ccc4c(c3C1O)OCO4)[N+](C)([O-])CC2 (stereo unspecified) | inactive | inactive |  | inactive |  | 5.21 µM (active)
34 | NS(=O)(=O)Nc1ncnc(OCCOc2ncc(Br)cn2)c1-c1ccc(Br)cc1 | inactive | inactive |  | inactive | inactive | inactive
35 | COc1c(C(C)C)c(O)c(O)c2c1C(OC)[C@H]1OC(=O)[C@@]23CCCC(C)(C)[C@H]13 (stereo partly specified) | inactive | inactive |  | inactive |  | 2.93 µM (active)
36 | CCCCC1CCN(CCCN2C(=O)CCc3ccccc32)CC1 | inactive | inactive |  | inactive | inactive | inactive
37 | CC(C)c1cccc(C(C)C)c1NC(=O)Nc1ccc(Sc2ccc([N+](=O)[O-])cc2)cc1 | inactive | inactive | inactive |  | inactive | 
38 | COc1ccc([C@H](Cc2ccncc2)c2ccccc2)cc1OC1CCCC1 | inactive | inactive | inactive | inactive | inactive | 
39 | CN1CCN(C2=Nc3ccccc3Nc3ccc(OS(=O)(=O)C(F)(F)F)cc32)CC1 | inactive | inactive | inactive | inactive | inactive | 
40 | C=C1CC[C@@H]2[C@](C)(CO)[C@H](O)CC[C@@]2(C)[C@@H]1CC(O)C1=CCOC1=O (stereo partly specified) | inactive | inactive |  | inactive |  | inactive
41 | O=C(Nc1ccc(-c2ccc(Cl)c(Cl)c2)cc1)C1=C(O)c2ccccc2S(=O)(=O)N1 | inactive | inactive |  | inactive | inactive | inactive
42 | CC(C)NCCCn1c(Sc2cc3c(cc2I)OCO3)nc2c(N)ncnc21 | inactive | inactive |  | inactive | inactive | inactive
43 | Clc1ncoc1-c1c[nH]c2ccccc12 | inactive | inactive | inactive | inactive | inactive | 
44 | CC1(C)Oc2ncnc(N)c2N=C1c1ccc(C23CCC(CC(=O)O)(CC2)CC3)cc1 | inactive | inactive |  | inactive | inactive | inactive
45 | O=C(Nc1ccc2[nH]nc(-c3ccncc3)c2c1)[C@@H]1CCN(CC(=O)N2CCN(c3ccc(-c4ncccn4)cc3)CC2)C1 | inactive | inactive |  | inactive | inactive | inactive
46 | c1ccc(-c2cnn3cc(-c4ccc(OCCN5CCOCC5)cc4)cnc23)cc1 | inactive | inactive |  | inactive |  | inactive
47 | C[C@@H](O[C@H]1OCCN(Cc2nn(P(=O)(O)O)c(=O)[nH]2)[C@H]1c1ccc(F)cc1)c1cc(C(F)(F)F)cc(C(F)(F)F)c1 | inactive | inactive |  | inactive | inactive | inactive
48 | O=c1[nH]c2ccccc2n1CCN1CCN(c2cccc(C(F)(F)F)c2)CC1 | inactive | inactive |  | inactive | inactive | inactive
49 | O=C(NC1CCN(CCCCC2(C(=O)NCC(F)(F)F)c3ccccc3-c3ccccc32)CC1)c1ccccc1-c1ccc(C(F)(F)F)cc1 | inactive | inactive | inactive | inactive | inactive | 
50 | CC(=O)OC1CCC2(C)C(CCC3(C)C2CC=C2C4C(C)C(C)CCC4(C)CCC23C)C1(C)C(=O)O (stereo unspecified) | inactive | inactive |  | inactive | inactive | inactive
51 | CC(=O)O[C@H]1CC2C(COC(=O)CC(C)C)=CO[C@@H](OC(=O)CC(C)C)C2[C@]12CO2 (stereo partly specified) | inactive | inactive |  | inactive | inactive | inactive
52 | CNC(=O)c1ccc2c(c1)CCO[C@H]2CCN1CCN(c2ccc(OC)cc2)CC1 | inactive | inactive | inactive | inactive | inactive | 
53 | CN1CCN(c2ccc(Nc3cc(-c4cccc(-n5ccc6cc(C7CC7)cc(F)c6c5=O)c4CO)cn(C)c3=O)nc2)CC1 | inactive | inactive | inactive |  | inactive | 
54 | COc1cc2ncnc(Nc3ccc(F)c(Cl)c3)c2cc1O | inactive | inactive | inactive |  | inactive | 
55 | CCCOc1ccc(S(=O)(=O)N2CCN(CCO)CC2)cc1-c1nc2c(CCC)cn(CC)c2c(=O)[nH]1 | inactive | inactive |  | inactive |  | inactive
